Screening data deposited in PubChem by The Scripps Research Institute Molecular Screening Center.
FBW7 act: human FBW7 E3 ligase activation, primary screen; Q969H0; AlphaScreen FBW7–phospho-cyclin E peptide binding, activator screen; normalized activity (activation), % at 26.1 µM; hit rate 0.13% among 650,000; in the data active = normalized activity above about 1.9%;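 note: purified mutant Fbw7 with reduced substrate affinity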
GPR151 ag: activators of human GPR151 | Q8TDV0 | PathHunter beta-arrestin GPR151 cells, luminescence | activation, % at 11.2 µM | hit rate 1% among 650,000 | AID 1508602; in the data active = activation above about 4.9%;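 note: 0% = median of compound wells and 100% = cells with positive control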
Target sequence (Q8TDV0 whole entry, looked up): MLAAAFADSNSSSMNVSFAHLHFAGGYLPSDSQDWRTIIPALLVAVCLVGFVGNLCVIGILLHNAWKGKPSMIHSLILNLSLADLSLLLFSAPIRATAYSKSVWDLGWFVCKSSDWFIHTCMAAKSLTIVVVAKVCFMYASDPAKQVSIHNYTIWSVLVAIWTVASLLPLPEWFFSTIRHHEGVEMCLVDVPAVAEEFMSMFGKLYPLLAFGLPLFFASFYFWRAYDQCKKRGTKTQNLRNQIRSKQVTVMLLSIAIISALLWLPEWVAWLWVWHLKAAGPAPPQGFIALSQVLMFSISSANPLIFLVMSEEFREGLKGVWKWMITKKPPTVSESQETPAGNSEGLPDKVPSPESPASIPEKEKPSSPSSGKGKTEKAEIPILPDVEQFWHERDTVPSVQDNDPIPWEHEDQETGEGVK
TEAD-YAP inh: TEAD-YAP interaction inhibition. HEK-TIYL cells, TEAD-Gal4/YAP UAS-luciferase luminescence. inhibition, % at 9.12 µM. hit rate 1.4% among 640,000. AID 1259422; in the data active = inhibition above about 32%;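 note: 0% = median of test compound wells and 100% = reference inhibitor wells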
MITF inh: blocks human microphthalmia-associated transcription factor. O75030. inhibition, % at 2.6 µM. hit rate 0.91% among 650,000. AlphaScreen MITF homodimerization, bead proximity signal; in the data active = inhibition above about 50%;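 note: 0% = vehicle wells with protein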
Starred values were filed as active, the others as inactive. An excerpt weighted towards active compounds, which were near 3.5% of everything screened.

SMILES	FBW7 act	GPR151 ag	TEAD-YAP inh	MITF inh
COc1cc(OC)c(/C=N/N2CCN(Cc3cccc4ccccc34)CC2)c(OC)c1	-1	1	13	12
O=C(Nc1ccc(F)c(F)c1)c1ccc(F)c(S(=O)(=O)NCc2ccco2)c1	1	0	38*	3
Cc1cc(C)nc(/N=C(\N)Nc2cccc(OCc3ccccc3)c2)n1	0	1	50*	7
CC(=O)N/C(=C/c1ccc([N+](=O)[O-])cc1)C(=O)Nc1ccc(C(=O)O)cc1	0	0	-6	2
COc1ccc(-c2nc(NC3CCN(Cc4ccccc4)CC3)c3ncn(-c4ccsc4)c3n2)cc1	0	0	0	10
COc1ccc(-c2ccc(C(=O)Nc3cc(OC)c(OC)c(OC)c3)s2)cc1	0	-3	36*	24
Cc1ccc(C(C)C)c(OCC(=O)N/N=C/c2ccc(O)cc2)c1	0	1	48*	12
c1csc(-c2cn3nc4c(nc3n2)CCCC4)c1	0	-6	34*	2
COc1cccc(NC(=O)c2cnc(N3CCN(c4ncccn4)CC3)c3ccccc23)c1	0	-1	20	1
Oc1c(CN2CCN(c3cccc(C(F)(F)F)c3)CC2)cc(Br)c2cccnc12	-1	0	37*	1
O=C(Nc1cc(-c2ccccc2Oc2cccc(F)c2)ccn1)C1CCOC1 (centres undefined)	1	2	33*	50
CC(=O)NC(=S)NNC(=O)c1ccccc1I	-1	-1	-1	3
Cc1ncn(-c2ccc(Nc3nccc(-c4ccc(C#N)c(N5CCC(O)CC5)c4)n3)cc2)n1	0	0	69*	31
Cc1ccc(CN(C)Cc2nnc(SCCN3CCCC3)n2C)s1	0	0	10	2
CC(=O)c1cccc(-c2cnn3ccc(NCc4ccncc4)nc23)c1	-1	0	0	2
O=C(CSc1nc2ccccc2[nH]1)Nc1ccc(Cl)cn1	0	1	75*	6
Cc1cccc2oc(-c3ccc(N)cc3)nc12	0	-3	51*	2
O=C(Nc1cc([N+](=O)[O-])cc2c1C=Cc1ccccc1O2)c1ccco1	0	-1	-58	8
COc1ccc(-c2cc(C(F)(F)F)nc(S(=O)(=O)CCC(=O)NC(C)C)n2)cc1	0	-1	0	4
Cc1ccc(-n2c(SCC(=O)NCc3cccs3)nc3[nH]ncc3c2=O)cc1Cl	0	-1	5	10
O=C(CCC(=O)c1ccc(Cl)cc1)OCc1ccc([N+](=O)[O-])cc1	0	1	2	-4
COCC(=O)N1CCN(Cc2csc(-c3ccccc3)n2)CC1	0	1	-31	14
COc1cccc(/C=N/Nc2ccc([N+](=O)[O-])cc2)c1O	1	-2	-49	10
COc1ccc(CCNC(=O)c2ccc3c(c2)NC(=O)C(CSCc2ccc(F)cc2Cl)N3)cc1OC (centres undefined)	1	-1	0	16
COc1ccccc1/C=C1\C(=O)ON=C1C	0	2	-2	71*
SMILES	FBW7 act	GPR151 ag	TEAD-YAP inh	MITF inh
O=C(O)CCCN1C(=O)/C(=C/c2c(F)cccc2Cl)SC1=S	0	2	60*	-4
CCCc1cc(=O)[nH]c2nnc(SCC(=O)N3CCC(C)CC3)n12	0	-1	-7	-2
COC(=O)c1cc(C(=O)OCC(=O)OC(C)(C)C)cc([N+](=O)[O-])c1	0	-2	2	5
O=C1CCCN1CCCNc1nc(N2CCN(c3ccccn3)CC2)nc2c1ncn2-c1ccsc1	0	-3	58*	-7
COc1ccc(CC2(CCC(=O)N[C@H]3CCCCNC3=O)CCC(=O)N2)c2ccccc12 (some centres undefined)	0	2	-8	-1
COc1ccc(OC)c(C2NC(=O)c3[nH]nc(-c4ccc(C)cc4)c32)c1 (centres undefined)	0	2	62*	8
COc1cccc2cc(-c3cn4ccc(C)cc4n3)c(=O)oc12	0	1	-70	-2
COc1cc(/C=C2/C(=O)N(c3cccc(Cl)c3)N=C2C)ccc1Oc1ccc([N+](=O)[O-])cc1C(F)(F)F	0	-1	42*	-9
C[C@H]1O[C@@H](O[C@H]2[C@@H](O)C[C@H](O[C@H]3[C@@H](O)C[C@H](O[C@H]4CC[C@]5(C)C6CC[C@]7(C)[C@@H](C8=CC(=O)OC8)CC[C@]7(O)C6CC[C@@H]5C4)O[C@@H]3C)O[C@@H]2C)C[C@H](O)[C@@H]1O (some centres undefined)	0	4	99*	24
C/C(=N\Nc1ccc(C(=O)O)cc1)c1cccc(Br)c1	0	-2	-78	5
COc1ccc(S(=O)(=O)N2CCN(CCNC(=O)COc3ccccc3OC)CC2)cc1	0	2	-13	5
COc1ccc(C(=O)[C@@H]2[C@@H](c3cccc(Br)c3)C(C#N)(C#N)[C@H]3C=Cc4ccccc4N23)cc1	0	2	64*	6
